Compound activity as filed in PubChem.
EPAC2 agonist: activates human EPAC2 exchange factor | EPAC2 activation, biochemical qHTS; response scale: 100% = 6.5 mM cAMP response | Potency, µM (titrated, usually from 154 µM), without a hit: at the top dose activation, actives largely listed as activators | 360,000 compounds, 0.079% hits | AID 720711; also: nearly all actives have a fitted effect of over 50% in size
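Nucleotide exchange monitored as fluorescence drop when BODIPY-GDP leaves Rap1B. Reaction: 100 nM EPAC2, 250 nM RAP1B-BODIPY-GDP, 50 uM GDP, room temperature, kinetic read over 30 min. Activity expressed relative to 6.5 mM cAMP.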
EPAC1 antag: blocks human EPAC1 exchange factor. O95398. EPAC1 GEF assay, Rap1b-BODIPY-GDP exchange fluorescence. Potency, µM (titrated, usually from 115 µM), for inactives: at the highest dose activity change, negative = inhibition, actives largely listed as inhibitors. 360,000 compounds, 0.14% hits. AID 720709;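 also: plate controls were vehicle for no effect and positive control for full effect; nearly all actives have a fitted effect of over 50% in size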
Target sequence (O95398 whole entry, looked up): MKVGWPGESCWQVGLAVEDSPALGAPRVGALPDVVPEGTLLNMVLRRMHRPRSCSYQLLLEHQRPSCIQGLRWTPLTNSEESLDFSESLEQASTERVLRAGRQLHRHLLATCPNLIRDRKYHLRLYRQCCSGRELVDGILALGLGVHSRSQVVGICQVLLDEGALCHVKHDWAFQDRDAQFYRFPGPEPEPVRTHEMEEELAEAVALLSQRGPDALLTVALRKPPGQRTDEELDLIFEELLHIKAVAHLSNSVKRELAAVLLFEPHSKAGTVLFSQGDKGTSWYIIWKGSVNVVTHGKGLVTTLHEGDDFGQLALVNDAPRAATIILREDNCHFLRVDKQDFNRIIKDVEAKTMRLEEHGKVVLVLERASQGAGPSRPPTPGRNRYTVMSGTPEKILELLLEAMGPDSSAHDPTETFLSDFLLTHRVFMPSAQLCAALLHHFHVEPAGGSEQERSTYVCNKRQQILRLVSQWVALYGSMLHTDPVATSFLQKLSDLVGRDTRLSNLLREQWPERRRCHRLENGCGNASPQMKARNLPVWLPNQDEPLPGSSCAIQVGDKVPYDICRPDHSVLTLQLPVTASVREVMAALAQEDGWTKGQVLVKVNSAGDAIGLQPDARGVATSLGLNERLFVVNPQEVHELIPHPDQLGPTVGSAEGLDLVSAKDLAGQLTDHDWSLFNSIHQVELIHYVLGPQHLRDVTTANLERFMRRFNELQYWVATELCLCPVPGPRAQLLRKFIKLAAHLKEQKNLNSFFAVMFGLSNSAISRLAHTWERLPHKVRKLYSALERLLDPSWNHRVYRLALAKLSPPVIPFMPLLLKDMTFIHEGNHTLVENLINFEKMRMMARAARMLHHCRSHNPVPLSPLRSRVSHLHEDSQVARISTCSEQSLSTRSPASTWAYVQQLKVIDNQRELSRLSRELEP
EPAC1 ag: agonists of human EPAC1 | 360,000 compounds, 0.073% hits | EPAC1 agonist qHTS, biochemical assay; response scale: 100% = response to 6.5 mM cAMP | Potency, µM (series often up to 154 µM), inactives show top-dose activation, actives largely listed as activators | O95398; also: nearly all actives have a fitted effect of over 60% in size
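Compounds were pinned as a concentration titration into mixtures of EPAC1 (100 nM), BODIPY-GDP-loaded Rap1B (250 nM) and GDP (50 uM). After 5 min at room temperature, fluorescence was followed for 30 min; activity was scaled to 6.5 mM cAMP.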
EPAC2 antag: antagonists of human EPAC2; 360,000 compounds, 0.18% hits; Q8WZA2; EPAC2 GEF exchange of Rap1B-BODIPY-GDP, fluorescence; Potency, µM (series often up to 114 µM), for the others: top-dose activity, negative = inhibition, usual class: inhibitors; also: % is scaled to controls: 0 for no effect and ±100 for the full control effect; nearly all actives have a fitted effect of over 45% in size
RGS4 inh: human RGS4 inhibition. Transcreener GDP fluorescence polarization, RGS4-accelerated GTP hydrolysis. 390,000 compounds, 0.039% hits. Potency, µM (doses to about 114 µM), without a hit: top-dose activity change, negative = inhibition, usual class: inhibitors. P49798. AID 504845; also: % is scaled to controls: 0 for no effect and ±100 for the full control effect; nearly all actives have a fitted effect of over 75% in size
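MLSMR compounds (23 nl, pin-transferred) preincubated 10 min at room temperature with a 500nM (2x) first reagent, then RGS4 at 900nM (2x) plus Transcreener GDP mix added; fluorescence polarization (620/688 nm) read before and after 90 min at 30 °C.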
BRCA1 expr act: BRCA1 expression activation | MCF7-BRCA1-FFLuc reporter, luminescence, 48 h; response scale: scaled: vehicle 0%, 10 µM genistein 100% | Potency, µM (series often up to 46.1 µM), without a hit: at the top dose activation, hits mostly activators | 380,000 compounds, 1.1% hits; also: nearly all actives have a fitted effect of over 80% in size
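Using MCF7 cells harboring a BRCA1 firefly luciferase reporter, plated 2 h before compound pinning, the screen measured luminescence after 48 h incubation. Responses were normalized to DMSO and 10 microM genistein, then fitted for concentration-effect.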
Starred values were filed as active, the others as inactive; ? = inconclusive; nt = no result shown; [ ] = dose if it differs, or a comment. Only some compounds are listed: those with a hit (about 1.3% of all), similar ones and a draw of the others. Calls follow the shape of the dose curve; as a rule, active = well fitted curve in the direction sought with a large enough effect; inconclusive = small, poorly fitted or top-dose-only effect, or another doubt; inactive = no such curve, though single readings can be large; an effect the other way counts as inactive or inconclusive. Potency is read from the fitted curve at half-maximal effect.

SMILES	EPAC2 agonist	EPAC1 antag	EPAC1 ag	EPAC2 antag	RGS4 inh	BRCA1 expr act
COc1ccccc1C(=O)Nn1cnc2ccccc2c1=O	0.9%	-3.0%	-0.4%	11.0%	10.2%	10µM*
CN(C)c1ccc(C=NN2CCCCCC2)cc1	3.5%	3.3%	-2.8%	-3.1%	-28.4%	7.94µM*
Cc1ccc(S(=O)(=O)Nc2ccc3cc([N+](=O)[O-])ccc3c2[N+](=O)[O-])cc1	-4.5%	79.4µM*	-2.0%	50.1µM*	27.1%	-95.6%
Cc1ccc2oc(=O)n(Cc3ccc(OC(C)C)cc3)c2c1	8.2%	-8.8%	-12.5%	?	-2.9%	-12.0%
CC1CC(=O)c2cnc(N)nc2C1 (configuration not stated)	1.6%	0.0%	0.0%	-1.7%[57.1 µM]	-19.2%	-2.4%
Cc1ccc(/C=C/C(=O)NC(=S)Nc2ccccc2C(=O)NC2CCCCC2)cc1	-2.9%	-4.9%	-8.1%	-0.3%	-5.0%	-16.1%
Cn1c(SCc2ccc(C#N)cc2Cl)nc2ccccc21	17.0%	0.5%	11.9%	-5.0%	2.1%	4.47µM*
COc1ccc(-c2cc(=O)oc3c(O)c(O)ccc23)cc1	1.9%	35.5µM*	1.3%	-15.6%	-0.7%	-57.1%
C1=C(CCNc2ncnc3nc[nH]c23)CCCC1	4.6%	2.4%	-6.9%	-5.2%	-7.6%	6.31µM*
O=C(COC(=O)c1c2c(nc3ccccc13)/C(=C/c1ccco1)CC2)NC1CCCC1	0.0%	?	-4.0%	0.1%	?	25.1%
COc1ccc(OCc2cc(-c3ccc(Cl)cc3)no2)cc1	12.3%	-14.0%	1.8%	4.4%	26.3%	21.1%
Cn1c(SCc2ccccc2F)nnc1-c1cnccn1	9.3%	-14.5%	1.2%	-13.9%	15.3%	?
O=C(O)C/C(=C\c1cc(Br)cs1)c1nc2ccccc2o1	5.1%	-7.9%	1.7%	-7.9%	-18.0%	-23.2%
Clc1ccc(CN=C2Nc3ccccc3CS2)cc1	24.3%	2.5%	22.1%	-7.3%	-10.1%	8.91µM*
CCOC(=O)c1c(C)[nH]c(C)c1S(=O)(=O)N(C)CC(=O)Nc1ccc(C)c(N(C)C)c1	nt	nt	nt	nt	8.8%	-6.2%
CC1(C)CC(=O)c2c(O)cc(OCc3ccc(Br)cc3)cc2O1	1.2%	5.1%	6.5%	7.9%	-15.7%	3.55µM*
COc1ccccc1-c1nnc(NC(=O)C(C)Sc2nncn2C)s1 (configuration not stated)	-1.9%	-7.2%	-1.4%	19.4%	-7.8%	-36.9%
Cc1nc(SC(C(=O)c2ccccc2)c2ccccc2)nc2ccccc12 (configuration not stated)	-4.6%	-29.5%	-1.3%	-0.7%	-10.9%	-26.3%
Cc1nn2cc(-c3ccc(Cl)cc3)cnc2c1Cl	4.7%	-18.3%	0.8%	-9.0%	23.7%	3.16µM*
CCN1C(=O)CC(N2CCC(C(=O)N3CCCCCC3)CC2)C1=O (configuration not stated)	4.8%	-22.8%	11.5%	1.6%	12.9%	19.6%
C(/C=C/c1ccccc1)=N/N1CCN(c2ccccc2)CC1	4.6%	15.3%	3.3%	2.9%	28.2%	7.94µM*
Nc1ccccc1SCC(=O)N1CCc2ccccc21	4.9%	-19.2%	0.9%	-3.7%	30.1%	69.4%
CNc1ccc(/C=C(\C#N)c2ccccn2)cc1[N+](=O)[O-]	-3.9%	6.1%	1.9%	8.7%	-15.3%	10µM*
CCc1nn(CC(=O)N2CCN(C)CC2)c(=O)c2cccn12	18.3%	-5.7%	9.4%	-2.8%	-9.4%	8.1%
O=C(Nc1ccc2[nH]ncc2c1)c1ccccc1Cl	0.6%	12.8%	-10.1%	9.9%	-6.0%	2.82µM*
SMILES	EPAC2 agonist	EPAC1 antag	EPAC1 ag	EPAC2 antag	RGS4 inh	BRCA1 expr act
O=C(CN1CCN(C(c2ccccc2)c2ccccc2)CC1)N1N=CCC1c1ccccc1 (configuration not stated)	1.7%	1.1%	-6.7%	-11.3%	-3.0%	-21.2%
Cc1cc(CN(C)C(=O)c2ccc(OC3CCN(CCc4ccccc4)CC3)cc2)on1	1.1%	-17.8%	1.9%	0.6%	2.8%	-18.7%
CC(=O)Nc1cnc(-c2ccccc2C(C)=O)cn1	-5.5%	-2.4%	-11.4%	-8.5%	nt	4.0%
O=C(Cc1ccccc1)Nc1ccc2c(c1)OC1(CCCC1)O2	6.7%	-5.4%	1.2%	-3.9%	-43.3%	3.98µM*
O=C1NN(c2cccc(Br)c2)C(=O)/C1=C/c1ccc(-c2cc([N+](=O)[O-])ccc2O)o1	-13.8%	-16.8%	-6.1%	39.8µM*	-30.8%	-5.3%
COC(=O)c1ccc(OCC(=O)c2cccc(OC)c2)cc1	-1.1%	-2.3%	-13.5%	10.8%	13.1%	2µM*
O=C1c2cccc3c(N4CCCCC4)ccc(c23)C(=O)N1CCO	3.4%	-19.8%	0.0%	-0.5%	-11.9%	?
Cc1ccc2oc(=O)c(/C=C(\O)c3ccco3)nc2c1	100µM*	13.7%	10.3%	214.4%	-20.0%	-18.7%
Cc1ccc(NC(=S)NC(=O)c2cccs2)cc1F	-2.5%	-6.4%	2.3%	-17.7%	-29.1%	3.55µM*
CC1=C(C)CC(C(=O)Nc2nc(C)cs2)C(C(=O)O)C1 (configuration not stated)	-2.6%	7.9%	11.9%	-0.8%	2.9%	16.2%
O=C(NCC1CCCO1)c1csc2c1CCCCC2 (configuration not stated)	1.0%	9.1%	-5.2%	-1.3%	1.6%	68.3%
CC(/C=C1\SC(=S)N(NC(=O)c2ccc(C)cc2)C1=O)=C\c1ccccc1	10.2%	-4.9%	-4.5%	-9.2%	-7.6%	-18.8%
O=C(c1ccco1)N1CCN(Cc2ccc(F)cc2)CC1	0.3%	-22.1%	1.9%	-3.3%	-20.4%	27.3%
COc1cc(NC(=O)c2ccc3c(SCC(=O)O)c4c(nc3c2)CCCC4)cc(OC)c1OC	9.0%	-9.2%	5.0%	-13.9%	1.8%[56.9 µM]	-16.4%
Clc1ccc(OCCSc2ncccn2)cc1	6.2%	-24.8%	0.0%	4.6%	8.8%	11.2µM*
COc1cc(OC)cc(-c2noc(-c3csc([C@@H]4O[C@H](CO)[C@H](O)[C@H](O)[C@H]4O)n3)n2)c1	5.3%	7.5%	-11.0%	11.7%	nt	4.2%
COc1ccc(NC2CC(=O)NC2=O)cc1 (configuration not stated)	-8.5%	5.9%	8.3%	-2.8%	-4.5%[11.4 µM]	3.2%
COC(=O)C1=NN(c2ccc(C)cc2)C2(S1)SC(C(C)=O)=C(C)N2c1ccccc1 (configuration not stated)	7.3%	5.4%	4.3%	3.16µM*	-17.0%	17.6%
O=C(O)c1ccc(-n2ncc3c2/C(=C/c2cccc([N+](=O)[O-])c2)CC3)cc1	6.1%	-18.8%	-14.7%	-19.7%	-1.7%	6.31µM*
